Source: PubChem
DUSP3 inh – VHR1 phosphatase inhibitors, primary screen, biochemical, absorbance, uHTS; recombinant VHR phosphatase, pNPP absorbance; inhibition, % at 13.3 µM; 0.52% of 290,000 active; AID 1654, 2009; in the data active means inhibition above about 50%
Target sequence (P51452 whole entry, looked up): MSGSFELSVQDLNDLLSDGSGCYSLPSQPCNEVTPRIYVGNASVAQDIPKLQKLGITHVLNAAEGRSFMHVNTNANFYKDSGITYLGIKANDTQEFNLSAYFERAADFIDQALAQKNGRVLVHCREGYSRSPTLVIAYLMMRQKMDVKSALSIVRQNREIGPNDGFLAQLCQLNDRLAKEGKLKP
PfHsp40 rescue – rescue of yeast from PfHsp40 toxicity, primary screen, S. cerevisiae, ATP luminescence; S. cerevisiae expressing PfHsp40, growth rescue; growth rescue, % at 12.5 µM; 0.68% of 340,000 active; in the data active means growth rescue above about 28%, passing the limit was not always enough;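 further: yeast W303a lacking pdr1 and pdr3 grown in galactose medium; growth measured after three days at 30 °C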
3CLpro inhibitor – SARS-CoV 3CLpro protease inhibitors, primary screen, biochemical, quenched FRET; recombinant SARS-CoV 3CLpro, quenched FRET peptide cleavage; 0.14% of 290,000 active; AID 1706, 2009; Replicase polyprotein 1ab (Severe acute respiratory syndrome coronavirus), P0C6X7; inhibition, % at 6 µM; in the data active means inhibition above about 12%
BJeLR lethal – MLPCN primary cell-based screen for lethality selective to Ras in HRASV12 cells. BJeLR (HRASV12) viability, CellTiter-Glo ATP luminescence, 48 h. inhibition, % (no concentration beside the values). 0.17% of 300,000 active; in the data active means inhibition above about 50%
MazF activator – activators of E. coli MazEF toxin-antitoxin RNase, primary screen, biochemical, fluorescence, uHTS; FAM/BHQ RNA-DNA oligo cleavage fluorescence, 5 h; 0.32% of 350,000 active; Endoribonuclease toxin MazF (Escherichia coli (strain K12)), P0AE70; activation, % at 20 µM; AID 504720, 2011; in the data active means activation above about 50%
Target sequence (P0AE70 whole entry, looked up): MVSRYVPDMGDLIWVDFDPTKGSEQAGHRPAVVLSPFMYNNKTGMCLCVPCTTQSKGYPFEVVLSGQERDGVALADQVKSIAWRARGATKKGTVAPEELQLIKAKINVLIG
Vc quorum ag – inducers of Vibrio cholerae quorum light production without autoinducers, primary screen, BH1578 luxS cqsA deficient, single point; V. cholerae BH1578 lux reporter, luminescence, 6 h; activation, % at 18.7 µM; 0.16% of 350,000 active; AID 588436, 2011; in the data active means activation mostly above about 9.7%, no sharp cut-off
A number is an active result; . = inactive; / = no result shown. The list is not random: actives were taken first. Their share in the collection is about 1.7%.

SMILES	DUSP3 inh	PfHsp40 rescue	3CLpro inhibitor	BJeLR lethal	MazF activator	Vc quorum ag
CCn1nc(-c2cccs2)nc2c(=O)n(C)c(=O)nc1-2	90.0	.	/	/	.	.
CCOc1cccc(/C=N/Nc2ccc(S(=O)(=O)N(CC)CC)cn2)c1O	.	.	.	51.6	.	.
CCC(=O)c1ccc(OC(C)C(=O)NC2(C#N)CCCCC2)cc1 (configuration not stated)	.	.	.	.	.	.
COc1ccc2[nH]c3nc(SCC(=O)NNC(=O)c4ccc(OC)c(OC)c4)nnc3c2c1	.	.	.	.	.	.
COc1ccc2oc(C(=O)NC3(C)CCS(=O)(=O)C3)c(C)c2c1 (configuration not stated)	/	.	/	.	.	.
COc1cccc(/C=N/NC(=O)CSc2nnc(C)n2-c2ccccc2)c1O	.	.	.	.	.	.
COc1cc(OC)c(C2Nc3cccc4cccc(c34)N2)c(OC)c1	53.0	.	.	.	.	.
Cc1nn(-c2ccccc2)c(C)c1NC(=O)COC(=O)c1ccc(Cl)c(S(N)(=O)=O)c1	/	.	/	.	.	.
COc1ccc(OC)c(NC(=O)COC(=O)c2ccc(S(=O)(=O)N3CCCCC3)cc2)c1	/	/	/	/	.	.
COC(CNC(=O)CN1CCN(Cc2ccc(F)cc2Cl)C1=O)OC	.	.	.	.	.	.
CCCCNC(=S)N(CCCO)Cc1cc2cc3c(cc2[nH]c1=O)OCCO3	51.3	.	.	.	.	.
COc1ccc(OCC(=O)NNC(=S)NC(=O)C2CCCCC2)cc1	.	346	.	.	/	.
Nn1c(SCC(=O)Nc2c(Cl)cccc2Cl)nncc1=O	/	.	/	.	.	.
OC(CNCC1CCCO1)COc1ccc(OCC(O)CNCC2CCCO2)cc1 (configuration not stated)	.	.	.	.	160	.
CCCCN1C(=O)/C(=C/C=C2\SCCN2C)SC1=S	.	.	.	.	530.0	.
CC1CCCCN1C(=O)C1CCN(c2nc(-c3ccccc3)nc3c2CCC3)CC1 (configuration not stated)	.	.	.	.	.	.
CS(=O)(=O)c1cccc(-c2nnc(NC(=O)c3ccc(S(=O)(=O)N4CCCC4)cc3)o2)c1	/	.	/	.	.	.
CC(C)C(NC(=O)c1ccccc1F)C(=O)Nc1nccs1 (configuration not stated)	.	.	.	.	.	.
CCC1CCC(N2CCN(c3cccc(OC)c3)CC2)CC1 (configuration not stated)	.	.	.	.	.	.
Nc1c(C(=O)c2ccc(Br)s2)oc2ccccc12	.	.	.	.	64	.
Cc1cc2nnc(SCC(=O)NC3CCCCC3)n2c(N)n1	.	.	.	.	.	.
COc1ccc(CC(=O)NCCc2ccc(Cl)cc2Cl)cc1	.	.	.	.	.	.
CN(C)C(Cc1ccc(Cl)cc1)C(=O)c1ccccc1 (configuration not stated)	.	.	.	.	.	.
O=C(NCCc1ccccc1)C(=O)c1c(-c2ccccc2)[nH]c2ccccc12	.	.	.	.	.	.
COc1ccccc1-n1c(C)cc(SC)c(C(C)=O)c1=S	51.6	.	.	.	.	.
SMILES	DUSP3 inh	PfHsp40 rescue	3CLpro inhibitor	BJeLR lethal	MazF activator	Vc quorum ag
Oc1ccc(N=Nc2nc(-c3ccccc3)c(-c3ccccc3)[nH]2)cc1	.	.	.	.	126	.
CC(C)(C)NC(=O)CC1C[C@H](C(=O)N2CCCCC2)[C@@]2(CCc3ccccc3)c3[nH]c4ccccc4c3CCN2C1=O (some centres not stated)	/	.	/	/	.	.
CC1=CC(=O)C(C(C)=Nc2cccc(Cl)c2)C(=O)O1 (configuration not stated)	/	.	/	/	.	.
Nc1cccc(CCc2ccncc2)c1	58	.	.	.	.	.
CCCCCCCCCCCC(=O)NC(C(=O)O)C(O)c1ccccc1 (configuration not stated)	.	59.5	.	.	.	.
CC(C)(C)c1ccc(/C=N/OCC(=O)NCc2ccc(F)cc2)cc1	.	74	.	.	.	.
Cc1cc(O)c(C=Nc2ccc(N3CCOCC3)cc2)c(C)c1Cl	.	.	.	.	260.8	.
NC(CO)C(=O)NNCc1ccc(O)c(O)c1O (configuration not stated)	.	.	.	.	223	.
Cc1cc(-c2ccc(Cl)cc2)n2nc(N)nc2n1	.	.	.	.	.	.
Cc1ccccc1NC(=O)COC(=O)c1ccc(C)c(S(=O)(=O)N2CCCCC2)c1	/	/	/	/	.	.
Cc1cccc(-n2c(C)nc3cc(C(=O)NCCN4CCOCC4)ccc32)c1	/	/	/	/	.	.
CCOC(=O)c1c(-c2ccccc2)csc1NC(=S)N(CC)CC	.	.	.	.	.	.
OCCN(CC(O)Cn1ccc2ccccc21)CC(O)Cn1ccc2ccccc21 (configuration not stated)	50.8	.	.	.	.	.
CCCCSc1nc(C)cc(SCC(=O)N/N=C/c2cccc(OC)c2O)n1	.	104	.	.	.	.
CCc1ccc(OCC(=O)NNC(=S)NC(=O)C2CCCCC2)c(Br)c1	.	.	.	.	.	/
CCn1nc(/C=C/c2ccccc2)nc2c(=O)n(C)c(=O)nc1-2	/	275.9	.	.	.	.
CCOC(=O)c1c(C)[nH]c(C)c1C(=O)COC(=O)c1nn(CC)c(=O)c2ccccc12	/	/	/	/	.	.
Cn1cccc1/C=C1\CC(C(C)(C)C)C/C(=C\c2cccn2C)C1=O (configuration not stated)	.	.	.	.	108	.
Cc1cc2nc(/C=C/c3cccnc3)[nH]c2cc1C	.	.	.	53	.	.
O=C(NCc1ccccc1)C1CCN(S(=O)(=O)c2ccc(N3CCCC3=O)cc2)CC1	52	.	.	.	.	.
O=C1C(=O)c2ccc(-c3ccccc3)cc2-c2ccccc21	.	.	.	110	.	.
N#Cc1ccc(COC(=O)CN2C(=O)NC3(CCCC3)C2=O)cc1	/	.	/	/	.	.
CC(=O)c1ccccc1OCCOCCOCCOc1ccccc1C(C)=O	.	.	.	55.3	.	.
Cc1ccccc1NC(=O)CNc1ccc(Cl)c(C(F)(F)F)c1	58	.	.	.	.	.
CC(=O)NCCc1nc2ccccc2n1Cc1ccccc1	.	.	.	.	.	.
COc1ccccc1-c1sc2cc3c(cc2c1C#Cc1cncn1C)OCO3	/	246	/	/	.	.
CC1CN(C(C)C)C(=S)NC1=O (configuration not stated)	/	.	/	/	.	/
CC(C)[C@H](NS(=O)(=O)c1ccccc1)C(=O)OCC(=O)NC(=O)NC1CCCCC1	/	.	/	/	.	.
